Measurements taken from PubChem BioAssay (EPA / NIEHS).
Activity calls are given as the source filed them. The calls were made as follows: active = hit-call score of the fitted dose curve at least 0.9, where 1 is the maximum; inactive = score below 0.9.

Experiments:
[1] = target: Transcription factor E2F1 (Homo sapiens) (UniProt Q01094); experiment: ATG_E2F_CIS: Attagene CIS-FACTORIAL HepG2 Assay for human E2F Transcription Factor 1 (AID 2282935); conditions: HepG2 Attagene cis-reporter, E2F reporter RNA transcripts; actives raise or lower the signal
Transcription factor E2F1 (Homo sapiens), sequence (Q01094 whole entry, looked up): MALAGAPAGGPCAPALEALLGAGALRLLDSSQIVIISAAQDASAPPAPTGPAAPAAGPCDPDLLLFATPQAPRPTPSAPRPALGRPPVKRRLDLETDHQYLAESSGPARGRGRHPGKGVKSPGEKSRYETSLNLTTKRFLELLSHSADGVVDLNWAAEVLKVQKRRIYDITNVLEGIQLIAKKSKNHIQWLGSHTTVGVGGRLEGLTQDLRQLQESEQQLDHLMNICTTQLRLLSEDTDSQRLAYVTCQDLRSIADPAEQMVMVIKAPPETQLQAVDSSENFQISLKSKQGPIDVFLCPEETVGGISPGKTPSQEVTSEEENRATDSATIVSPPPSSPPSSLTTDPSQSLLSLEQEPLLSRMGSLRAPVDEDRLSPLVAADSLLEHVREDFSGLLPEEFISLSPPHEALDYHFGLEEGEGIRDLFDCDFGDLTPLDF
Summary of the method: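 Multiplexed cis-reporter assay: HepG2, transient transfection, 24 h dosing, mRNA quantitation by labeled RT-PCR and CE.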

[2] = ATG_E_Box_CIS: Attagene CIS-FACTORIAL HepG2 Assay for human Enhancer Box (E-box) (AID 2282936); conditions: HepG2 E-box cis-reporter transcription, actives raise or lower the signal
Summary of the method: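 Multiplexed CIS reporter system in transiently transfected HepG2 cells measures native transcription factor activity. Reporter RNA after 24 h exposure is profiled by RT-PCR-capillary electrophoresis.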

[3] = ATG_M_61_CIS: Attagene CIS-FACTORIAL HepG2 Assay for M61 Transcription Factor (Internal Marker) (AID 2282937); conditions: HepG2 Attagene CIS-FACTORIAL M61 internal marker reporter; actives raise or lower the signal
Summary of the method: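 Fluorescence from labelled cDNA fragments, separated by capillary electrophoresis, quantifies reporter induction. HepG2 cells bearing transiently transfected cis-promoter MRTUs were incubated with test chemical for 24 h; DMSO defined baseline for gain/loss fitting.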

[4] = ATG_M_19_CIS: Attagene CIS-FACTORIAL HepG2 Assay for M19 Transcription Factor (Internal Marker) (AID 2282939); conditions: HepG2 Attagene CIS-FACTORIAL M19 internal marker reporter; actives raise or lower the signal
Summary of the method: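 Transfect HepG2 with MRTU reporter library → dose chemical, 24 h → isolate total RNA, reverse-transcribe with oligo(dT) → PCR, 6-FAM label, HpaI cut (2 h, 37 C) → capillary electrophoresis. Bidirectional fit vs DMSO.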

[5] = ATG_ERE_CIS: Attagene CIS-FACTORIAL HepG2 Assay for Estrogen Response Element (ERE) (AID 2282940); conditions: HepG2 ERE cis-reporter, Attagene RNA transcript; actives raise or lower the signal
Summary of the method: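 Transient MRTU transfection of human HepG2; cis-element promoters; 24 h dosing; total RNA → RT (oligo dT) → PCR → 6-FAM primer extension → HpaI digest → CE fluorescence. Bidirectional fit, DMSO baseline.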

[6] = ATG_Ets_CIS: Attagene CIS-FACTORIAL HepG2 Assay for human Erythroblast Transformation Specific (ETS) (AID 2282941); conditions: HepG2 ETS cis-reporter transcription, actives raise or lower the signal
Summary of the method: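 Steps: transfect HepG2 with multiple reporter units; treat compound 24 h; isolate RNA, DNase-treat, reverse-transcribe; PCR-amplify, label with 6-FAM, digest with HpaI; separate by capillary electrophoresis. Activity fitted both directions versus DMSO.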

[7] = target: Hepatocyte nuclear factor 3-beta (Homo sapiens) (UniProt Q9Y261); experiment: ATG_FoxA2_CIS: Attagene CIS-FACTORIAL HepG2 Assay for human Forkhead box A2 (FOXA2) (AID 2282942); conditions: HepG2 cis-reporter transcription factor activity, 24 h; actives raise or lower the signal
Hepatocyte nuclear factor 3-beta (Homo sapiens), sequence (Q9Y261 whole entry, looked up): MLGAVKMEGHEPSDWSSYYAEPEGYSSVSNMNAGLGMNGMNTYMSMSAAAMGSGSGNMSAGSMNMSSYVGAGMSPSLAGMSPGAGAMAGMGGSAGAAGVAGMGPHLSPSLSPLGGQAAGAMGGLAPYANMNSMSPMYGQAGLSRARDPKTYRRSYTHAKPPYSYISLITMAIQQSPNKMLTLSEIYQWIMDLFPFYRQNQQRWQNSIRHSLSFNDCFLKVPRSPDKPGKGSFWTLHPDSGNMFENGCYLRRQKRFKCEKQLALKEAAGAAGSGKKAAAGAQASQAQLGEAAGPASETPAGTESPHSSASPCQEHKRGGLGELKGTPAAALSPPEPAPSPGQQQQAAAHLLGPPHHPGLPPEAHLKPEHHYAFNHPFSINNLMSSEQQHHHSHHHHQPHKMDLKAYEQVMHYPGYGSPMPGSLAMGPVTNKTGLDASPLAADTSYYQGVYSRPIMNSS
Summary of the method: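 In transiently transfected human HepG2 cells, promoter-driven reporter mRNA levels after 24 h chemical exposure are determined via RT-PCR with capillary electrophoresis. DMSO serves as baseline for bidirectional fitting.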

[8] = ATG_FoxO_CIS: Attagene CIS-FACTORIAL HepG2 Assay for human Forkhead box O (FoxO) (AID 2282943); conditions: HepG2 Attagene cis-reporter, FoxO element, mRNA; actives raise or lower the signal
Summary of the method: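 HepG2 cells transiently transfected with cis-promoter-driven multiple reporter transcription units; 24 h after chemical dosing, reporter mRNA quantified by RT-PCR, fluorescent primer extension, HpaI digestion and capillary electrophoresis. Bidirectional fitting versus DMSO baseline.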

[9] = ATG_GATA_CIS: Attagene CIS-FACTORIAL HepG2 Assay for human GATA Binding Protein (AID 2282944); conditions: HepG2 GATA cis-element reporter, Attagene multiplex mRNA; actives raise or lower the signal
Summary of the method: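 Transient MRTU transfection, HepG2, 24 h compound exposure. Total RNA → oligo(dT) RT → PCR → 6-FAM primer extension → HpaI cut → CE. Bidirectional fit vs DMSO.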

[10] = ATG_GLI_CIS: Attagene CIS-FACTORIAL HepG2 Assay for human Zinc Finger Protein GLI1 (AID 2282945); conditions: HepG2, Attagene cis-factorial reporter mRNA, GLI element; actives raise or lower the signal
Summary of the method: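 HepG2 cells transiently transfected with cis-promoter multiplexed reporter units report endogenous transcription factor activity. After 24 h chemical exposure, reporter mRNA was quantified by RT-PCR, 6-FAM labelling, HpaI digestion and capillary electrophoresis, with bidirectional fitting against DMSO.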

[11] = target: Bile acid receptor (Homo sapiens) (UniProt Q96RI1); experiment: ATG_IR1_CIS: Attagene CIS-FACTORIAL HepG2 Assay for human Nuclear Receptor Subfamily 1 Group H Member 4 (NR1H4), IR1 submotif (AID 2282946); conditions: IR1 reporter transcription, actives raise or lower the signal
Bile acid receptor (Homo sapiens), sequence (Q96RI1 whole entry, looked up): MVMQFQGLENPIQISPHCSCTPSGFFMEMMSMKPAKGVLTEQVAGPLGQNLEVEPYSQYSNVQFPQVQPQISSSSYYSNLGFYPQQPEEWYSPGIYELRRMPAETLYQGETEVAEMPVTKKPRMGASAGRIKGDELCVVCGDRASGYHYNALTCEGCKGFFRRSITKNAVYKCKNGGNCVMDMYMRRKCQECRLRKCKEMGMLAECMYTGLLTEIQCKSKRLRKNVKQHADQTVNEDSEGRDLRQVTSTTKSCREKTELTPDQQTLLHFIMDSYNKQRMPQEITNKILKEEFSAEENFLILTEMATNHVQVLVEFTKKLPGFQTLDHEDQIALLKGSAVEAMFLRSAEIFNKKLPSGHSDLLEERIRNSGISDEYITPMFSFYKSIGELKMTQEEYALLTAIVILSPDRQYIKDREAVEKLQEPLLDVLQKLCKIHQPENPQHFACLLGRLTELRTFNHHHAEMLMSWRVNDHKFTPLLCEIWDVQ
Summary of the method: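 Transient MRTU transfection, HepG2; 24 h dosing; RNA → RT-PCR → 6-FAM primer extension → HpaI digest → capillary electrophoresis fluorescence. Gain/loss of signal fitted relative to DMSO.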

[12] = ATG_GRE_CIS: Attagene CIS-FACTORIAL HepG2 Assay for human Glucocorticoid Response Elements (GRE) (AID 2282947); conditions: HepG2 GRE cis-reporter, Attagene multiplex mRNA; actives raise or lower the signal
Summary of the method: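 Following 24 h chemical exposure of transiently transfected HepG2 cells, total RNA was reverse-transcribed and reporter cDNA amplified, fluorescently labelled and sized by capillary electrophoresis. Signal gain or loss was fitted relative to DMSO vehicle.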

[13] = ATG_ISRE_CIS: Attagene CIS-FACTORIAL HepG2 Assay for human Interferon Regulatory Factor 1 (IRF1) binding to an Interferon-Stimulated Response Element (ISRE) (AID 2282948); conditions: HepG2 ISRE cis-reporter (Attagene), mRNA transcription readout; actives raise or lower the signal
Summary of the method: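 Transfected HepG2 (multiple reporter transcription units, cis elements) dosed 24 h. RNA → oligo(dT) RT → PCR → 6-FAM primer extension → HpaI → CE. DMSO = negative control/baseline.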

[14] = ATG_M_32_CIS: Attagene CIS-FACTORIAL HepG2 Assay for M32 Transcription Factor (Internal Marker) (AID 2282949); conditions: HepG2 Attagene cis-factorial M32 reporter, mRNA; actives raise or lower the signal;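 also: background control marker of the multiplexed CIS panel rather than a real target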
Summary of the method: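 HepG2 cells transiently transfected with multiplexed cis-regulated reporter units, dosed 24 h. Reporter mRNA quantified by RT-PCR, 6-FAM labelling, HpaI digestion and capillary electrophoresis; bidirectional fit vs DMSO.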

[15] = ATG_M_06_CIS: Attagene CIS-FACTORIAL HepG2 Assay for M06 Transcription Factor (Internal Marker) (AID 2282950); conditions: HepG2 Attagene CIS-FACTORIAL M06 internal marker reporter; actives raise or lower the signal
Summary of the method: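 Read-out is fluorescence of labelled reporter cDNA fragments resolved by capillary electrophoresis after RT-PCR. Cells: HepG2 carrying transfected cis-promoter reporter units, treated 24 h. Gain or loss of signal fitted relative to DMSO.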

[16] = target: Hypoxia-inducible factor 1-alpha (Homo sapiens) (UniProt Q16665); experiment: ATG_HIF1a_CIS: Attagene CIS-FACTORIAL HepG2 Assay for human Hypoxia Inducible Factor 1 (HIF1A) (AID 2282951); conditions: HepG2 Attagene cis-factorial HIF1a reporter transcription; actives raise or lower the signal
Hypoxia-inducible factor 1-alpha (Homo sapiens), sequence (Q16665 whole entry, looked up): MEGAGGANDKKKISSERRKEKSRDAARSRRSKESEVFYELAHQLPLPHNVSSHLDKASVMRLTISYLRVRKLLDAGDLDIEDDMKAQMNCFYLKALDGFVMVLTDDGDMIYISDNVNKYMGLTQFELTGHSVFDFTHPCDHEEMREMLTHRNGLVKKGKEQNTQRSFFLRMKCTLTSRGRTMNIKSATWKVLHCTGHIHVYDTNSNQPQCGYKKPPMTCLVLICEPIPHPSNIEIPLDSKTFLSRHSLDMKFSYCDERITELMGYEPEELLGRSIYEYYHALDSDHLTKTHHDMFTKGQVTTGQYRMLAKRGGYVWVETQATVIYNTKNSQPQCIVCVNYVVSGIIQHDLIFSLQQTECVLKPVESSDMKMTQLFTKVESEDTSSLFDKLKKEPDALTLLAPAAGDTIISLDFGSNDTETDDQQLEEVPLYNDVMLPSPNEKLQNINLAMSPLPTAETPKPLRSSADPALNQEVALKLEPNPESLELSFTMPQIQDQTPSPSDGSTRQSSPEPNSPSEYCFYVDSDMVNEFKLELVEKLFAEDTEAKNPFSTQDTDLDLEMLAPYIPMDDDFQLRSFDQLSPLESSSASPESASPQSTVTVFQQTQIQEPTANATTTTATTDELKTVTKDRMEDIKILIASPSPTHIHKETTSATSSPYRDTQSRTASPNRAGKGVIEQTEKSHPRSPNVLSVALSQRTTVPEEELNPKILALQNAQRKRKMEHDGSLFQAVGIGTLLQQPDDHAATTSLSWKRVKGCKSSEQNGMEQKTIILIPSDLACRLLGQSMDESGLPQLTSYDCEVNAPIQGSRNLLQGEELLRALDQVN
Summary of the method: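 In this multiplexed cell assay, HepG2 cells bearing transfected cis reporters are dosed for 24 h and reporter mRNA is read by RT-PCR plus capillary electrophoresis; signal increases and decreases are both scored against DMSO.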

[17] = target: Hepatocyte nuclear factor 6 (Homo sapiens) (UniProt Q9UBC0); experiment: ATG_HNF6_CIS: Attagene CIS-FACTORIAL HepG2 Assay for human Hepatocyte Nuclear Factor 6 (HNF6) (AID 2282952); conditions: HepG2 Attagene cis-factorial HNF6 reporter transcription; actives raise or lower the signal
Hepatocyte nuclear factor 6 (Homo sapiens), sequence (Q9UBC0 whole entry, looked up): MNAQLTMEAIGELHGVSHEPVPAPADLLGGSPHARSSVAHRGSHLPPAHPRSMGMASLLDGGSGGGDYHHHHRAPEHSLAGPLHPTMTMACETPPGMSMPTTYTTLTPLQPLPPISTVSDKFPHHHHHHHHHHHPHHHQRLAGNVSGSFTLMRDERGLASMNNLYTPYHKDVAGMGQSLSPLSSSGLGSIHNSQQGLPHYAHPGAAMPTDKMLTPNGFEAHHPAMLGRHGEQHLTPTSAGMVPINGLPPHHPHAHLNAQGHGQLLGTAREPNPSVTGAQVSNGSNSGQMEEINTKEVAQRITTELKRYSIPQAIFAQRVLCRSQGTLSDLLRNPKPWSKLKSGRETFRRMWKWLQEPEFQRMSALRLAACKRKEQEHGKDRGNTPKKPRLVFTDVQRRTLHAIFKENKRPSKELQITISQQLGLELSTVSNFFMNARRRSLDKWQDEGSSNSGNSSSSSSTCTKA
Summary of the method: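 HepG2, transient MRTU transfection (cis promoters); 24 h chemical exposure; total RNA → oligo(dT) RT → PCR → 6-FAM labelling → HpaI cut → CE; bidirectional fit vs DMSO.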

[18] = target: Heat shock factor protein 1 (Homo sapiens) (UniProt Q00613); experiment: ATG_HSE_CIS: Attagene CIS-FACTORIAL HepG2 Assay for human Heat Shock Transcription Factor 1 (HSE) (AID 2282953); conditions: HepG2 HSE cis-reporter, Attagene RNA transcription; actives raise or lower the signal
Heat shock factor protein 1 (Homo sapiens), sequence (Q00613 whole entry, looked up): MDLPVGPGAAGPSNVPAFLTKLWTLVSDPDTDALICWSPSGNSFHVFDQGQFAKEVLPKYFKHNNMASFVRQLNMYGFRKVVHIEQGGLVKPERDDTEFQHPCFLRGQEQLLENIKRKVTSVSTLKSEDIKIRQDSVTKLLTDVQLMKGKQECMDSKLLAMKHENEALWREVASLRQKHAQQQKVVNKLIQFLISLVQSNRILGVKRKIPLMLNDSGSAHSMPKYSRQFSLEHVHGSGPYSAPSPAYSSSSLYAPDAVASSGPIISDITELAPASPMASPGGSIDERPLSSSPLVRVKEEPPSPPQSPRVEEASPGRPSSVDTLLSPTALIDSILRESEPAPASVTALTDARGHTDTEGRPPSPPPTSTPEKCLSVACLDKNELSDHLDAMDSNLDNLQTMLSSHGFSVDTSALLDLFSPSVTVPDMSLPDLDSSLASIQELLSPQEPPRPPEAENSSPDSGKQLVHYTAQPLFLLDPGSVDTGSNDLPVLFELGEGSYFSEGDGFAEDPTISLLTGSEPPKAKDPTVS
Summary of the method: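 HepG2, transient MRTU transfection, cis-promoter reporters (endogenous TF activity). 24 h compound. RNA → oligo(dT) RT → PCR → 6-FAM primer extension → HpaI cut → CE. Bidirectional fit vs DMSO.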

[19] = ATG_MRE_CIS: Attagene CIS-FACTORIAL HepG2 Assay for human Metal Responsive Element (MRE) (AID 2282954); conditions: HepG2 MRE cis-reporter transcription, Attagene multiplex; actives raise or lower the signal
Summary of the method: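 Step one: transfect HepG2 with cis-regulated reporter units. Step two: dose 24 h. Step three: isolate RNA, RT-PCR, 6-FAM label, HpaI digest, capillary electrophoresis. Fit bidirectionally to DMSO.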

[20] = ATG_EGR_CIS: Attagene CIS-FACTORIAL HepG2 Assay for human Early Growth Response 1 (EGR1) (AID 2282938); conditions: HepG2 Attagene CIS-FACTORIAL EGR reporter mRNA; actives raise or lower the signal
Summary of the method: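 Cell-based multiplex transcription assay: HepG2 carrying transfected cis-element reporter units, 24 h chemical treatment. Fluorescence from capillary electrophoresis of RT-PCR products gives mRNA levels; fitting is bidirectional relative to DMSO.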

Measured: AC50

CC(C=O)c1ccccc1 (centres undefined)
not listed: [20]
inactive: all other assays above

CCCCOC(=O)C(C)CC (centres undefined)
not listed: [11] | [19] | [20]
inactive: all other assays above

C=CC(=O)OCCCCCCOC(=O)C=C
active: [2] 100 µM | [11] 42.5 µM | [13] 75.3 µM | [19] 52.4 µM
not listed: [12] | [18] | [20]
inactive: all other assays above

COC(OC)(C(=O)c1ccccc1)c1ccccc1
active: [20] 35.1 µM | [5] 2.01 µM
not listed: [8] | [11] | [17] | [19]
inactive: all other assays above

c1ccc2c(c1)[nH]c1ccccc12
not listed: [11] | [20]
inactive: all other assays above

CCCCCCCC(=O)OCC(COC(=O)CCCCCCC)OC(=O)CCCCCCC
not listed: [12] | [20]
inactive: all other assays above

CC1(C)C(=O)N(CO)C(=O)N1CO
not listed: [8] | [10] | [19]
inactive: all other assays above

CCCCOCCOCCOC(C)=O
not listed: [11] | [17] | [20]
inactive: all other assays above
